Compounds with a hit are over-represented: about 2.4% of the library has one in this group of screens.
HSF1 inhib: HSF1 inhibitors in luciferase reporter cells, primary screen, cell-based, NIH3T3, luminescence | NIH3T3-HGL HSE-luciferase, MG132-induced, luminescence 8 h; hits give low values | activity change, negative = inhibition, % at 7.5 µM (by protocol) | 0.77% of 300,000 active | AID 2098, 2009;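 active = more than half of replicate wells show activity change below -50%, luminescence cut by over half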;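 also: luciferase reports HSF-1 transcriptional activity via heat shock element; 0% = median of DMSO wells and -100% = zero luminescence signal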
NOD2-RIPK2 inh: NOD2-RIPK2 binding disruptors in cells, primary screen, fluorescence, CHO cells, BLA complementation. inhibition, % at 4.98 µM. Receptor-interacting serine/threonine-protein kinase 2 (Homo sapiens), O43353. 0.38% of 360,000 active. AID 624267, 2012. CCF4 ratio; in the data active = inhibition above about 21%;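 also: 0% = vehicle only and 100% = reference blocker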
Target sequence (O43353 whole entry, looked up): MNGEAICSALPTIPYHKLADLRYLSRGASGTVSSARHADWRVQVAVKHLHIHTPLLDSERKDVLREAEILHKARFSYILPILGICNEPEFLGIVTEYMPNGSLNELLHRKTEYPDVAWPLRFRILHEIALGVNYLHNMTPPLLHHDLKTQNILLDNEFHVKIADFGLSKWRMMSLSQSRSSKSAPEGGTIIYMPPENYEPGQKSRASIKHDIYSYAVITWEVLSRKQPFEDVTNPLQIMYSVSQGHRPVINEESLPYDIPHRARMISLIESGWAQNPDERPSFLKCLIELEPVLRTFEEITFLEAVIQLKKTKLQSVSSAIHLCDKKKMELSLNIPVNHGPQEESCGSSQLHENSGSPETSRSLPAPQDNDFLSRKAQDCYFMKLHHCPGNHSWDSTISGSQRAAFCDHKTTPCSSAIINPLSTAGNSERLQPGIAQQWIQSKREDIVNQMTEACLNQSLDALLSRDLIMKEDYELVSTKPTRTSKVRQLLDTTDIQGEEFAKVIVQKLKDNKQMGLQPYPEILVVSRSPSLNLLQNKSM
TLR4-MyD88 BLA: inhibitors of TLR4-MyD88 association in cells, primary screen, cell-based, HeLa CL3-4, BLA complementation, FRET ratio; Toll-like receptor 4 (Homo sapiens) + Myeloid differentiation primary response protein …; HeLa CL3-4 TLR4/MyD88 BLA complementation; inhibition, % at 8.4 µM; 0.18% of 200,000 active; in the data active = inhibition above about 25%;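 also: 0% = vehicle and 100% = reference inhibitor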
HSF1 activator: HSF-1 activators, primary screen, NIH3T3-HGL cells, MG132 stress, luminescence, single point; 1.7% of 300,000 active; NIH3T3-HGL HSF-1 luciferase reporter, 8 h; 100% = twice DMSO control signal; activation, % at 9 µM;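 active = mean replicate activation of at least 50% with a set share of replicates each reaching 50%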;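 also: 0% = median of the neutral control wells and 100% = twice that signal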
TLR9-MyD88 block: inhibitors of TLR9-MyD88 association in cells, primary screen, cell-based, CHO, BLA complementation, fluorescence; CCF4 FRET ratio; AID 504734, 2011; inhibition, % at 4.98 µM; 0.21% of 340,000 active;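 active = inhibition above the mean over all tested compounds plus 3 SD, cut at about 21% in these data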;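 also: 0% = DMSO only wells and 100% = clavulanate BLA inhibitor control wells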
The depositor's hits bear a star; ? = inconclusive; nt = no result given.

SMILES | HSF1 inhib | NOD2-RIPK2 inh | TLR4-MyD88 BLA | HSF1 activator | TLR9-MyD88 block
Cn1cnc(S(=O)(=O)NC2CCN(Cc3ccccc3)CC2)c1 | -2 | 6 | nt | -9 | -6
Cc1cc(O)c(-c2cc(C(=O)Nc3cccnc3)[nH]n2)cc1C | 33 | -15 | nt | 64* | 4
O=C(COC(=O)COc1ccccc1)NCc1ccccc1 | -12 | -2 | -2 | -19 | 3
Cc1ccc(C)c(NS(=O)(=O)c2ccc(-c3cnc(C4CC4)o3)cc2)c1 | -34 | 11 | nt | -40 | 3
COCCCN(C(=O)c1cc(C)oc1C)c1c(N)n(CC(C)C)c(=O)[nH]c1=O | nt | -7 | nt | nt | -7
CCOCCCNC(=O)CCCn1nc(C)n2c(cc3sccc32)c1=O | 1 | -8 | -19 | -9 | 9
CC(=O)Nc1cccc(-c2csc(Nc3ccc(C)cn3)n2)c1 | 35 | 4 | -15 | 67* | 4
O=C(N/N=C/C(Br)=C\c1ccccc1)c1ccc2nc[nH]c2c1 | 95 | 7 | 14 | 125* | 6
Nc1c(-c2ccc(C(F)(F)F)cc2)nc2ncccn12 | nt | -4 | nt | nt | nt
O=C(N/N=C/C(Br)=C/c1ccccc1)c1cccnc1 | 71 | -1 | nt | 82* | 1
Cc1cnc(NC(=O)c2cccs2)s1 | 36 | -2 | nt | 83* | -1
CC(C)(C)c1ccc(NC(=O)Nc2ccc(F)cc2)cc1 | 30 | -5 | -4 | 57* | nt
Cc1ccc(C(=O)COC(=O)c2cn3ccccc3n2)cc1 | 32 | 0 | -2 | 62* | 1
NC(=O)c1cc(Cc2ccccc2)sc1NC(=O)c1ccco1 | 94 | -1 | 5 | 134* | -4
CCN(/N=C/C=C/c1ccccc1)c1cc(=O)n(C)c(=O)[nH]1 | 27 | -5 | -8 | 69* | 1
CCc1ccc2c(c1)NC(=O)C2(C)Cc1ccc(Cl)s1 (stereo not drawn) | nt | -8 | nt | nt | nt
Cn1c(=O)c2cc(NC(=O)NCc3ccc(F)cc3)ccc2n1Cc1cccc(C(F)(F)F)c1 | nt | -4 | nt | nt | nt
CC(C)C(=O)N1CCN(c2ccc(NC(=O)c3ccc([N+](=O)[O-])o3)cc2)CC1 | 33 | 15 | 1 | ? | 1
CC(C)(C)c1ccc(Cn2c(=O)cnc3ccccc32)cc1 | -70* | 2 | nt | -69 | 1
Cc1ccc(S(=O)(=O)NC2CC(C)(C)N(O)C(C)(C)C2)cc1 | nt | 10 | nt | nt | -12
COc1ccccc1N(CCC#N)C(=S)Nc1ccc(S(=O)(=O)N2CCOCC2)cc1 | nt | -2 | nt | nt | 3
Cc1cccc(N2CCN(CC(=O)Nc3ccc(S(=O)(=O)N4CCOCC4)cc3)CC2)c1C | 12 | 4 | nt | 8 | -7
CCCc1ccc(NC(=O)C2CCCN(c3cnccn3)C2)cc1 (stereo not drawn) | 25 | -1 | nt | 61* | 2
COc1cccc2sc(N(C)c3ccccc3)nc12 | 19 | 1 | -4 | 64* | 13
COc1cccc(CC(=O)OCC(=O)NC(C)c2ccc(F)cc2)c1 (stereo not drawn) | nt | -6 | nt | nt | -12
SMILES | HSF1 inhib | NOD2-RIPK2 inh | TLR4-MyD88 BLA | HSF1 activator | TLR9-MyD88 block
CCn1c(C)nc2cc(C(=O)NNC(=O)c3ccc(C)cc3)ccc21 | nt | 1 | nt | nt | 8
CCN(CC(=O)Nc1ccc(NC(C)=O)cc1)C(=O)c1ccc(N2C(=O)c3ccccc3C2=O)cc1 | nt | 7 | nt | nt | -10
Cc1ccc(-c2csc3nc[nH]c(=O)c23)c(C)c1 | 45 | 3 | nt | 95* | -16
CCOc1ccccc1NC(=O)c1cccc(N2C(=O)CCC2=O)c1 | -5 | -4 | nt | 6 | 8
COc1cccc(C2c3c(oc4ccccc4c3=O)C(=O)N2CCCN(C)C)c1OC (stereo not drawn) | 36 | 8 | -2 | 66* | 3
Cc1cccc2cc3c(N)c(C(=O)N4CCOCC4)sc3nc12 | 36 | -9 | 8 | 81* | -6
CC(C)(C)c1cnnn1-c1ccc(C=O)cc1 | 10 | -10 | -1 | 8 | -4
Cc1onc(-c2ccccc2)c1NC(=O)N(CCC#N)Cc1ccccc1 | 9 | -4 | nt | 58* | nt
COc1cccc(C2=CC(c3ccccc3)n3nnnc3N2)c1 (stereo not drawn) | 4 | 4 | 0 | 9 | 8
C#CCOCCOCCOCCNc1nc(N2CCN(C(=O)CCCCCCCCCCNC(=O)[C@H](CCCCN)n3cc(C[C@@H](C)CC)nn3)CC2)nc(N2CCN(C(=O)CCCCCCCCCCNC(=O)[C@H](CCCN=C(N)N)n3cc(C[C@@H](C)CC)nn3)CC2)n1 | nt | 73* | nt | nt | 34*
O=C1OC(NC(=O)c2ccccc2)C(n2cc(CO)nn2)=C1Cl (stereo not drawn) | -62* | -6 | -4 | -67 | 0
CCOP(=O)(Nc1cccc2oc(=O)c3ccccc3c12)OCC | nt | -6 | nt | nt | 2
O=C(COc1ccc(Br)cc1Cl)NC(=O)NCc1ccccc1 | 27 | -4 | -19 | 67* | -9
COc1cc(/C=C2\COC/C(=C\c3cc(OC)c(OC)c(OC)c3)C2=O)cc(OC)c1OC | -92* | 10 | nt | -93 | 12
COc1ccccc1C(=O)NCC(=O)OCC(=O)c1cccc2ccccc12 | 19 | 4 | nt | 60* | 4
COc1cccc(C2C=C(c3ccc(OC)cc3OC)Nc3nnnn32)c1 (stereo not drawn) | 6 | 31* | 8 | 3 | 46*
COc1ccc(C(=O)NCCc2c[nH]c3ccccc23)cc1[N+](=O)[O-] | 0 | -3 | nt | 4 | -1
CCOC(=O)c1c(C)[nH]c(C)c1S(=O)(=O)N1CCN(c2cccc(C)c2)C(C)C1 (stereo not drawn) | 40 | -10 | nt | 87* | -5
CN(CC(=O)Nc1ccc(F)cc1)C(=O)COC(=O)c1nc(Cl)ccc1Cl | nt | -12 | nt | nt | -9
Nc1nc(Nc2cccc(F)c2)nc(NCc2ccco2)c1[N+](=O)[O-] | 25 | -5 | nt | 54* | -9
COc1ccc2cc(C(=O)/C=C/c3cc(OC)c(OC)c(OC)c3)ccc2c1 | 55 | -1 | nt | 95* | -11
CC1CN(C(=O)c2cc(S(=O)(=O)N3CCCC3)ccc2Cl)CC(C)O1 (stereo not drawn) | -1 | 1 | nt | -8 | -5
CN1C=Nc2c(ncn2C2CCC(CO)O2)C1O (stereo not drawn) | nt | 1 | nt | nt | nt
Fc1ccccc1-c1ccc(/C=N/Nc2nc3ccccc3[nH]2)o1 | 379 | -6 | -12 | 384* | 5
CC(=O)c1c(C)[nH]c(C(=O)NNC(=O)COc2cc(C)cc(C)c2)c1C | nt | -6 | nt | nt | -6

Source: PubChem
